From the OligoGym collection

target: ELF2; assay: pooled miR-30 sensor sort-seq; sequence = guide strand; conditions: shRNA
Further: reference of the scale not given here.

Row | Sequence | sensor-assay potency score (higher = more potent)
1 | TAGATCTAAAAGAAACTCCCAC | 0.171
2 | TTGTTCTTCTGCCACATCTTGC | -0.939
3 | TTGATTTTCTACTCCATTGCTG | 0.197
4 | TATCCTTGAACTGATATACAAG | -1.19
5 | TTTCACATCATGTTCTTGCTTT | 0.568
6 | TGATATTCACAACTCTAGCTAC | -0.607
7 | TAATCTGGCACTTGGAACTGGC | -0.333
8 | TTTGTCATCATCTATGACCACT | -0.807
9 | TTTATCTTGAAGTAGATCTAAA | -0.649
10 | TGATTTTCTACTCCATTGCTGG | -0.423

target: EMD; assay: as above; conditions: shRNA

Row | Sequence | sensor-assay potency score (higher = more potent)
11 | AAAGCCTACGAGTTGATCCTAC | -0.00514
12 | TTCCCTATCCTTGCACTCCTCT | -0.239
13 | TAGTGCGTGATGCTCTGGTAGG | -0.899
14 | AATGAAGTCACTGACTGGCGGA | -0.824
15 | TACATATCTGCATCCCCTCTAG | -0.434
16 | TAGTCGTCATTGTAGCCCTTGC | -0.858
17 | AAGAAGACAAAAGATCGTCATC | -1.25
18 | TAATAGGACAGGTCCAGGGAGC | -1.25
19 | TACTCGAAGATCTTCTTCTCGT | -0.0297
20 | TATCCTTGCACTCCTCTTCAGA | -0.66
21 | TCGTACTCGAAGATCTTCTTCT | 0.284
22 | ATCGTCATCATGCACCTGGTGA | -0.488
23 | TGCTCTGGTAGAGTAAAGCGTC | -0.878
24 | ATCTTCTTCTCGTAAAGCCTAC | -1.02
25 | AAGATCGTCATCATGCACCTGG | 0.638
26 | TAGGATAATAGGACAGGTCCAG | -0.423
27 | TAGTAGTCGTCATTGTAGCCCT | -0.272
28 | TACGAGTTGATCCTACTACAGG | -1.33
29 | TGGTGAAGTAGCTCTCTTCATA | -1.46
30 | TCGAAGATCTTCTTCTCGTAAA | -1.01
31 | TTCTTCTCGTAAAGCCTACGAG | -0.852
32 | TAGCTCTCTTCATAGTAGTCGT | -0.538
33 | TAAAGCGTCCTCTTTCTTGGGA | 0.267
34 | TCTGGTAGAGTAAAGCGTCCTC | 0.201

target: EMILIN2; assay: as above; conditions: shRNA

Row | Sequence | sensor-assay potency score (higher = more potent)
35 | TTTAATTCCATCATGACCCGTT | 0.891
36 | ATAGTCATCACACTGCTGCTGG | 0.195
37 | TTCCATTACATACAAACCGAAT | -1.63
38 | TAGGTCTGAAGTTCACTCGATA | -0.326
39 | TTCTCCGTCACATTGATCCTTG | -0.623
40 | TTGACCAATGTCACCATTCTTT | -0.477
